Where “and” joins values, the source holds several entries; their conditions need not be identical. Equal entries are not always repeated. Inconclusive results are not listed. Calls of active or inactive are those of the source. Unless noted, calls follow the shape of the dose curve; as a rule, active = well fitted curve in the direction sought with a large enough effect in the repeat runs; inconclusive = weak or mixed curves; inactive = no such curve, though single readings can be large; an effect the other way counts as inactive or inconclusive.

Drawing on PubChem BioAssay (Tox21), this text covers outcome and Potency for 8 compounds.

Assay [1] can be described thus: qHTS assay to test for compound auto fluorescence at 535 nm (green) in HEK293 cells (AID 720680). A general note: In qHTS, concentration-response curves come from the screen itself.
Assay [2] can be described thus: qHTS assay to test for compound auto fluorescence at 460 nm (blue) in HEK293 cell free culture (AID 720681). The procedure, abridged:
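Compounds were added to cell-free DMEM with 10% FBS and fluorescence read directly. The blue channel used 405 nm excitation and 460 nm emission, with triamterene as the reference fluorophore.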

Assay [3] is described as follows: qHTS assay to test for compound auto fluorescence at 535 nm (green) in HEK293 cell free culture (AID 720682). The method, boiled down: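 Cell-free medium (DMEM, 10% FBS) receives compound or DMSO by pintool. Plate read directly at Ex 485/Em 535 nm. Signal converted to fluorescein equivalency.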
Assay [4] is described as follows: qHTS assay to test for compound auto fluorescence at 590 nm (red) in HEK293 cell free culture (AID 720683). The method, boiled down: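 Cell-free wells of DMEM with 10% FBS received compound, and intrinsic fluorescence was read at excitation/emission 540/590 nm. Values expressed as equivalence to Rose Bengal sodium.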
Assay [5] is described as follows: qHTS assay to test for compound auto fluorescence at 460 nm (blue) in HepG2 cell free culture (AID 720685). The procedure, abridged: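 Compound (23 nL) or DMSO pinned into cell-free MEM with 10% FBS; blue fluorescence read at 405/460 nm excitation/emission, expressed as auto-fluorescence equivalency to triamterene.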
The nature of assay [6]: qHTS assay to test for compound auto fluorescence at 535 nm (green) in HepG2 cell free culture (AID 720686).
Assay [7] can be described thus: qHTS assay to test for compound auto fluorescence at 460 nm (blue) in HepG2 cells (AID 720687). The procedure, abridged:
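HepG2 cells in MEM with 10% FBS, attached overnight at 37 C, were exposed to compound or DMSO for 1 hr at 37 C, 5% CO2. Blue fluorescence was read at 405/460 nm, with triamterene as reference fluorophore.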

Assay [8] is described as follows: qHTS assay to identify small molecule antagonists of the glucocorticoid receptor (GR) signaling pathway - cell viability counter screen (AID 720693). Also: nearly all actives have a fitted effect of over 55% in size.
Assay [9] in a line: qHTS assay for identifying genotoxic compounds that show differential cytotoxicity against isogenic chicken DT40 cell lines with known DNA damage response pathways - wild type cell line (AID 743012). Also: nearly all actives have a fitted effect of over 60% in size. Also: potency is read from the fitted curve at half-maximal effect. The method, boiled down:
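First, wild type DT40 cells were plated at 300 per well and equilibrated about 0.5 h at 37 C/5% CO2. Next, compounds in DMSO were added and exposure lasted 40 h. Finally, CellTiter-Glo was added for 30 min at room temperature and luminescence recorded.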

A short description of assay [10]: qHTS assay for identifying genotoxic compounds that show differential cytotoxicity against isogenic chicken DT40 cell lines with known DNA damage response pathways - Rev3 mutant cell line (AID 743014). Also: nearly all actives have a fitted effect of over 55% in size. Also: potency is read from the fitted curve at half-maximal effect.
A short description of assay [11]: qHTS assay for identifying genotoxic compounds that show differential cytotoxicity against isogenic chicken DT40 cell lines with known DNA damage response pathways - Rad54/Ku70 mutant cell line (AID 743015). Also: nearly all actives have a fitted effect of over 60% in size. Also: potency is read from the fitted curve at half-maximal effect.
Assay [12] in a line: qHTS assay to identify small molecule antagonists of the androgen receptor (AR) signaling pathway - cell viability counter screen (AID 743033; also: nearly all actives have a fitted effect of over 45% in size).
A short description of assay [13]: qHTS assay to identify small molecule antagonists of the androgen receptor (AR) signaling pathway using the MDA cell line - cell viability counter screen (AID 743041; also: nearly all actives have a fitted effect of over 45% in size). The method, boiled down:
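MDA-kb2 AR-luc cells (MMTV-luciferase, AR/GR responsive) treated with compounds plus R1881 agonist for 16 h at 37C. CellTiter-Fluor added at 15.5 h; fluorescence read after 30 min in the same wells.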

In assay [14] the target is Glucocorticoid receptor (Homo sapiens) (UniProt P04150). Description: qHTS assay to identify small molecule agonists of the glucocorticoid receptor (GR) signaling pathway (AID 720691; active = well fitted activation curve with a large enough effect in the signal ratio in the repeat runs, not every such curve was filed as active; the % refers to the signal ratio). The method, boiled down: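 qHTS in GR-bla HeLa cells: 4 h settling at 37 C/5% CO2, 18 h compound incubation at 37 C, 2 h LiveBLAzer B/G FRET substrate at room temperature, fluorescence intensity measured.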
Sequence of Glucocorticoid receptor (Homo sapiens) (P04150 whole entry, looked up): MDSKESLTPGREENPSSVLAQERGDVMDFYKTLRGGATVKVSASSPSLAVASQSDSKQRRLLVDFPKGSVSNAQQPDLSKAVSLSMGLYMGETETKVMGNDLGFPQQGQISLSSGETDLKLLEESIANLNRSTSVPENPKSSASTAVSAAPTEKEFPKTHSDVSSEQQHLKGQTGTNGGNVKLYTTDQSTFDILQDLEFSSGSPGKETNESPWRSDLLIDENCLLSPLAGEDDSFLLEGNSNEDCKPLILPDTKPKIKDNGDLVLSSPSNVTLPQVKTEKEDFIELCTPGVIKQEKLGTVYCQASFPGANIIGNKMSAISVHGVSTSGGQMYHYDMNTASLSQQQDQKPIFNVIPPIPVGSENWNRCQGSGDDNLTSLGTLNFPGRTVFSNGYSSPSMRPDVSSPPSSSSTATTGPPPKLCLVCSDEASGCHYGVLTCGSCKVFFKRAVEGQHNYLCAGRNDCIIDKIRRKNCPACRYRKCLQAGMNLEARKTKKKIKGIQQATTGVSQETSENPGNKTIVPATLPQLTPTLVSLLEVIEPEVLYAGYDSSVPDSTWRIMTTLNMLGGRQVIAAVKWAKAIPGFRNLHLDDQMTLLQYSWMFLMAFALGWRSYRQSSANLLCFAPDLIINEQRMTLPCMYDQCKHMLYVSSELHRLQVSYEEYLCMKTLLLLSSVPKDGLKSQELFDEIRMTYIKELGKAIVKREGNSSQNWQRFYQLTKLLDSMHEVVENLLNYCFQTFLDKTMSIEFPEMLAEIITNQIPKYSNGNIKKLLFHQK

Assay [15] shares this target. The assay can be described thus: qHTS assay to identify small molecule antagonists of the glucocorticoid receptor (GR) signaling pathway (AID 720692; active = well fitted inhibition curve with a large enough effect in the signal ratio in the repeat runs, not every such curve was filed as active; the % refers to the signal ratio). The method, boiled down: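 Inhibition of glucocorticoid signalling is measured in HeLa cells with a GRE-controlled beta-lactamase reporter; cells are co-treated with compound and 5 nM dexamethasone (final) for 18 h before FRET substrate readout.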

Assay [16] addresses Androgen receptor (Homo sapiens) (UniProt P10275). Description: qHTS assay to identify small molecule antagonists of the androgen receptor (AR) signaling pathway (AID 743035; active = well fitted inhibition curve with a large enough effect in the signal ratio in the repeat runs, not every such curve was filed as active; the % refers to the signal ratio). The procedure, abridged:
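Beta-lactamase FRET read (2 h RT incubation with LiveBLAzer B/G) following 16 h of compound plus R1881 treatment of AR-UAS-bla HEK293 cells, which had been pre-incubated 4 h at 37C.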

The target is the same in assay [17]. Description: qHTS assay to identify small molecule agonists of the androgen receptor (AR) signaling pathway using the MDA cell line (AID 743040; also: nearly all actives have a fitted effect of over 20% in size). The procedure, abridged: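 MDA-kb2 breast carcinoma cells carrying MMTV-luciferase (responsive to AR and GR), plated 5 h then treated 16 h with compounds at 37C, 0% CO2. Read-out was ONE-Glo luminescence after 30 min at room temperature.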

Assay [18] has the same target. The assay can be described thus: qHTS assay to identify small molecule antagonists of the androgen receptor (AR) signaling pathway using the MDA cell line (AID 743042; also: nearly all actives have a fitted effect of over 55% in size). The method, boiled down:
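MDA-kb2 breast carcinoma cells carrying MMTV-luciferase (AR/GR responsive) were co-treated with compounds and the agonist R1881 for 16 h at 37C. Inhibition read as ONE-Glo luminescence; CellTiter-Fluor fluorescence measured in parallel for cytotoxicity.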

Assay [19] is described as follows: qHTS assay to test for compound auto fluorescence at 590 nm (red) in HepG2 cell free culture (AID 720684). The method, boiled down:
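Compound was pinned into wells holding MEM with 10% FBS and no cells, and red fluorescence was read at Ex/Em 540/590 nm. Signal is expressed as auto fluorescence equivalency relative to Rose Bengal sodium.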

Assay [20] addresses Androgen receptor (Homo sapiens) (UniProt P10275). Description: qHTS assay to identify small molecule agonists of the androgen receptor (AR) signaling pathway (AID 743036; active = well fitted activation curve with a large enough effect in the signal ratio in the repeat runs, with a control signal flat, not every such curve was filed as active; the % refers to the signal ratio). The procedure, abridged: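 AR-bla HEK293 cells, 2,000/well; 4 h preincubation 37C/5% CO2; compound (DMSO) 16 h at 37C; LiveBLAzer B/G FRET substrate 2 h RT; fluorescence intensity read-out.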

Sequence of Androgen receptor (Homo sapiens) (P10275 whole entry, looked up): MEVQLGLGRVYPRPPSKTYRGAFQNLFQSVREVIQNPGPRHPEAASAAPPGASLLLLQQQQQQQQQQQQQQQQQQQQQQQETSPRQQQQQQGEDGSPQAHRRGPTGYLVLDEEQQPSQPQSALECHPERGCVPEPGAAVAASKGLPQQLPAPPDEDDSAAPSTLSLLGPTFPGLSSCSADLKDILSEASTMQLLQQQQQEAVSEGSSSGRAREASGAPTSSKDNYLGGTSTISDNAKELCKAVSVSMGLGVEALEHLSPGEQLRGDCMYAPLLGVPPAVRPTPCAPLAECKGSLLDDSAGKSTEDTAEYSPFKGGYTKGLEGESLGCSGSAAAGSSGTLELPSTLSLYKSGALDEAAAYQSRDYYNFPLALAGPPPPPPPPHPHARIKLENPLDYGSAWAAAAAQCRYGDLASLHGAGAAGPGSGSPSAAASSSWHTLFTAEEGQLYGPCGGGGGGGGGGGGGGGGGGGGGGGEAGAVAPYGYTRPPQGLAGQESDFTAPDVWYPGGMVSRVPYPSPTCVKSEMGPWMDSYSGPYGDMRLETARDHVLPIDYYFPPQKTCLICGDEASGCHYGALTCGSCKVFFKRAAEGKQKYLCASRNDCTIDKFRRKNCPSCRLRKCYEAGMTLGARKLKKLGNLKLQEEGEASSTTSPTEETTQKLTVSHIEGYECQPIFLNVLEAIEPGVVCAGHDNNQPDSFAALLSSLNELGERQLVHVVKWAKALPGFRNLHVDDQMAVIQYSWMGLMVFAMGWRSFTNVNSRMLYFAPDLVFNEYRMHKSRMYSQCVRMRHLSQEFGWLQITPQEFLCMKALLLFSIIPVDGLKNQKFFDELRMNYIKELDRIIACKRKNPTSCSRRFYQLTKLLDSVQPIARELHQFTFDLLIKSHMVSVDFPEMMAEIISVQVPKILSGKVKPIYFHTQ

On to `O=S(=O)(c1cccc2cnccc12)N1CCCNCC1`, for which the compound was called inactive in [1], in [3], in assay [4], in [6], in assay [8] and in assay [12]. Besides, the Potency result in assay [2], in [5], in assay [7], in assay [9], in [10] and in [11] was “inactive” throughout. Also, the Potency entry in assay [13] is “inactive”.

As to `CCCCCCCCN(C)CCCCCCCC`, the compound was called inactive in [1], in [3], in assay [4], in assay [6], in [8] and in [12]. Moreover, the outcome in assay [18] was inactive. Also, the Potency result in assay [2], in [5], in assay [7], in assay [14], in assay [15] and in assay [16] was “inactive” in each case. The Potency result in assay [17] and in assay [13] was “inactive” each time.

On to `Nc1nc(F)nc2c1ncn2[C@@H]1O[C@H](CO)[C@@H](O)[C@@H]1O`, for which the call in assay [1], in assay [3], in assay [4], in assay [8] and in assay [12] was inactive. Further, the Potency result in assay [2], in [5], in assay [7], in [14], in assay [15] and in assay [13] was “inactive” in each case. The Potency in assay [9] was 841 nM (active) and 1.68 µM (active); in [10], 596 nM (active) and 1.88 µM (active); in assay [11], 1.33 µM (active) and 2.66 µM (active).

Take `OC[C@H]1O[C@@H]2O[C@H]3[C@H](O)[C@@H](O)[C@@H](O[C@H]4[C@H](O)[C@@H](O)[C@@H](O[C@H]5[C@H](O)[C@@H](O)[C@@H](O[C@H]6[C@H](O)[C@@H](O)[C@@H](O[C@H]7[C@H](O)[C@@H](O)[C@@H](O[C@H]8[C@H](O)[C@@H](O)[C@@H](O[C@H]9[C@H](O)[C@@H](O)[C@@H](O[C@H]1[C@H](O)[C@H]2O)O[C@@H]9CO)O[C@@H]8CO)O[C@@H]7CO)O[C@@H]6CO)O[C@@H]5CO)O[C@@H]4CO)O[C@@H]3CO`: the call in assay [1], in assay [3], in assay [4], in assay [6], in [8] and in assay [12] was inactive. In addition, the Potency result in assay [2], in [5], in [7], in [14], in assay [15] and in assay [9] was “inactive” throughout. The Potency entry in assay [11] and in assay [13] was “inactive” throughout.

`CC(C)c1cccc(C(C)C)c1N`: the compound was called inactive in assay [1], in [3], in assay [4], in assay [6], in [8] and in assay [12]. The Potency entry in assay [2], in assay [5], in [7], in assay [14], in [15] and in assay [9] was “inactive” throughout. Further, the Potency result in [10], in [11] and in assay [13] was “inactive” each time.

With `CSc1nc(NC2CC2)nc(NC(C)(C)C)n1`, the call in assay [1], in assay [3], in assay [4], in [6], in assay [8] and in assay [12] was inactive. Moreover, the Potency entry in [2], in assay [5], in assay [7] and in assay [13] was “inactive” throughout. For the same compound, the Potency in [9], in assay [10] and in assay [11] was 54.5 µM (active) in each case.

As to `O=S(=O)(O)c1ccccc1O`, the Potency result in assay [2], in [5], in assay [7], in assay [14], in [15] and in assay [9] was “inactive” each time. Further, the Potency entry in assay [10], in assay [11], in assay [16], in assay [17] and in [13] was “inactive” each time. Besides, the compound was classed as inactive in [3], in [4], in assay [19], in assay [6], in [8] and in [12]. Moreover, the compound was classed as inactive in assay [20] and in assay [18].

For `Nc1ccn(C2CO[C@H](CO)O2)c(=O)n1` (stereo partly drawn), the call in assay [1], in assay [3], in assay [4], in [6], in assay [8] and in assay [12] was inactive. Further, the Potency result in [2], in assay [5], in assay [7] and in assay [13] was “inactive” each time.
